Assay outcomes as filed in PubChem BioAssay.
Shown are actives, neighbours in structure and some others; about 2.4% of the full set was active somewhere.
CHO-K1 Ca antag = nonselective inhibitor or artifact in parental CHO-K1 cells; ATP-induced calcium, Fluo-8 fluorescence; inhibition, % at 3 µM; hit rate 0.6% among 360,000; AID 602250;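 active means inhibition above a per-plate cutoff, the plate's mean sample inhibition plus 3 SD, cut at about 24% in these data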
M1 antag = human CHRM1 antagonism; P11229; inhibition, % at 3 µM; hit rate 1.3% among 360,000; CHO-K1 hM1, Fluo-8 calcium fluorescence, ACh EC80 antagonist;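 active means percent inhibition above its own plate's cutoff, namely the mean of that plate's compound wells plus 3 SD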;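 further: peak over basal fluorescence ratio during 140 s after agonist addition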
Target sequence (P11229 whole entry, looked up): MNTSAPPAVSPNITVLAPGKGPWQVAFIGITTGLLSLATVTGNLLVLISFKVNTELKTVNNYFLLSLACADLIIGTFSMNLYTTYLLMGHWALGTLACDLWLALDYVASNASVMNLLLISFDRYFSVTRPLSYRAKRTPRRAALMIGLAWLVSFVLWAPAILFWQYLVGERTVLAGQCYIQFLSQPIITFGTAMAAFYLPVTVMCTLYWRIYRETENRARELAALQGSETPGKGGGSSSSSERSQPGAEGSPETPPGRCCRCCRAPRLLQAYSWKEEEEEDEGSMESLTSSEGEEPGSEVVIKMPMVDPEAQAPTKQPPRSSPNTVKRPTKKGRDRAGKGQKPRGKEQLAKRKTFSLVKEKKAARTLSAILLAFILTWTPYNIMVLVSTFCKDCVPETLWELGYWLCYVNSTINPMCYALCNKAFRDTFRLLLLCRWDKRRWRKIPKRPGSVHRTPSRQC
CHO-K1 Ca ag = M1 agonist counterscreen hit in parental CHO-K1 cells | hit rate 0.48% among 360,000 | Fluo-8 calcium fluorescence; scaled to maximal ATP response, vehicle zero | activation, % at 3 µM; in the data active means activation above about 15%;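 further: untransfected CHO-K1 host cells lacking M1 receptor as counterscreen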
M1 PAM parental = counter-screen for M1 PAMs: effect in parental CHO-K1 cells. AID 602247. ATP EC20, Fluo-8 calcium fluorescence; 0% at ATP EC20, 100% at ATP max. hit rate 0.02% among 360,000. activation, % at 3 µM;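 active means activation above the run cutoff, the mean activation of all test compounds plus 3 SD, cut at about 40% in these data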;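 further: peak over basal fluorescence ratio in a 140 s read after ATP addition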
CHRM1 PAM = human CHRM1 positive allosteric modulation | CHO-K1 hM1, Fluo-8 calcium fluorescence, ACh EC20; 0% = ACh EC20, 100% = maximal ACh | activation, % at 3 µM | hit rate 0.088% among 360,000; in the data active means activation above about 19%, passing the limit was not always enough
CHRM1 agonist = human M1 muscarinic receptor agonism; activation, % at 3 µM; CHO-K1 hM1, Fluo-8 calcium fluorescence, agonist mode; 0% DMSO, 100% acetylcholine EC100; AID 588814; P11229; hit rate 0.33% among 360,000;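 active means activation above the run's mean compound activation plus 3 SD, cut at about 16% in these data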;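 further: peak over basal fluorescence ratio within a 140 s kinetic read after compound addition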
Large screens that a line does not name were inactive; ! = a repeat was not active.

CSC1=NSC2=NC(=O)/C(=C/c3coc4ccccc4c3=O)C(=N)N12	CHO-K1 Ca antag 35, M1 antag 56, CHO-K1 Ca ag 45, CHRM1 agonist 78
COc1ccc2c(c1)OC[C@H]1[C@H]2N2C(=O)c3cc(F)ccc3NC(=O)[C@@]2(C)[C@H]1c1ccccc1	M1 antag 83
CCOC(=O)C1=CCN(S(=O)(=O)c2ccc(F)cc2)C1c1cccc(F)c1 (stereo unspecified)	CHO-K1 Ca antag 27
Cc1cccnc1NC(=O)CCc1c[nH]c2ccccc12	CHO-K1 Ca antag 24
COc1ccc(OCC(=O)Nc2ccc(N3CCOCC3)c(Cl)c2)cc1	none
CC(=O)OCC(=O)Nc1cc(S(=O)(=O)N2CCCCCC2)ccc1Cl	none
CCOC(=O)C1CCN(CC(O)COc2ccc(S(=O)(=O)N3CCCC3)cc2[N+](=O)[O-])CC1 (stereo unspecified)	M1 antag 39.5
O=C(c1ccc(Cl)cc1)C1CCN(C(=O)c2ccccc2)CC1	none
Cc1ccc2c(c1)[C@H]1[C@H](CO2)[C@H](c2ccccc2)[C@]2(C)C(=O)Nc3cc(F)c(F)cc3C(=O)N12	M1 antag 41
Cc1noc(C)c1CCC(=O)NC1CCCN(Cc2ccc(Cl)cc2)C1 (stereo unspecified)	M1 antag 36
CCc1ccc(C(CC(=O)O)N2Cc3ccccc3C2=O)cc1 (stereo unspecified)	none
COC(=O)C1=C(C)NC(C)=C([N+](=O)[O-])C1c1ccccc1C(F)(F)F (stereo unspecified)	CHO-K1 Ca antag 35!
COc1ccc(Br)cc1C(=O)NC(=S)Nc1ccc(CN2CCOCC2)cc1	M1 antag 32
NC(=O)c1ccc(NC(=O)Nc2ccc3c(c2)OCO3)cc1	none
CC(OC(=O)c1cccc(S(=O)(=O)N2CCOCC2)c1)C(=O)NC1CCCCC1C (stereo unspecified)	none
COc1ccc(CNC(C)CCc2ccccc2)cc1 (stereo unspecified)	none
COc1ccc(/C=C/CN2CCN(Cc3cccc(OC)c3)C(CCO)C2)cc1 (stereo unspecified)	none
COc1cccc(/C=N/n2c(-c3n[nH]c4c3CCC4)n[nH]c2=S)c1OC	M1 antag 75.7
Cc1[nH]c(C(=O)N/N=C/c2ccc(N(C)C)cc2)c(C)c1C(=O)N/N=C/c1ccc(N(C)C)cc1	none
CCOc1ccc(-c2cnc3n2CCC3)cc1	none
O=C(NCc1ccccc1)N1CCN(CCO)CC1	none
COc1ccc(-c2csc(C(O)c3ccc(OC)cc3)n2)cc1 (stereo unspecified)	none
CCN1C(=O)[C@H]2[C@@H](c3ccc(-c4cccc(Cl)c4)c(OC)c3)N[C@@](C)(C(=O)OC)[C@H]2C1=O	none
NNC(=O)c1[nH]c2ccc([N+](=O)[O-])cc2c1-c1ccccc1	none
C/C(=N\NC(=O)CSc1nc(C)cc(C)n1)c1cccc([N+](=O)[O-])c1	M1 PAM parental 41
Cc1occc(=O)c1OC(=O)Nc1ccc(Cl)c(Cl)c1	CHO-K1 Ca antag 29
Cc1cc(O)c(Oc2cc(C)cc(O)c2O)c(O)c1	none
CCN(CC)c1ccc(C(=C2C=CC(=[N+](CC)CC)C=C2)c2ccccc2)cc1	CHO-K1 Ca antag 75, M1 antag 97, CHO-K1 Ca ag 39, CHRM1 agonist 26
CCN1CCCC1CNC(=O)C(=O)NC (stereo unspecified)	none
COc1ccc(-c2csc(NC(=O)C3=NN(c4ccccc4)C(=O)CC3)n2)cc1	M1 antag 24.0
CCOc1ccc(S(=O)(=O)Nc2ccc(C(=O)N3CC(C)OC(C)C3)cc2)cc1 (stereo unspecified)	CHO-K1 Ca ag 17, CHRM1 agonist 33
Oc1ccccc1/C=N/N1CCCCC1	CHRM1 agonist 31.1
COC(=O)C1=C(C)NC(C)=C(C(=O)OC)C1c1ccc(-c2cccc([N+](=O)[O-])c2)o1	none
CCC(=O)N1N=C(c2ccc(NS(=O)(=O)c3ccc(C)cc3)cc2)CC1c1ccco1 (stereo unspecified)	none
Cc1c(C(=O)Nc2cccc(S(=O)(=O)N3CCCC3)c2)oc2ccccc12	none
O=[N+]([O-])c1cc2c(cc1[N+](=O)[O-])OCCOCCOCCOCCO2	none
Cc1nn(Cc2ccccc2)c(Cl)c1C(=O)NCc1ccc(C)n1C	none
CC(C)(C)OC(=O)NCc1ccc(CNC(=O)c2[nH]cnc2C(=O)NC2CCN(C(=O)OC(C)(C)C)CC2)cc1	M1 antag 34
CC1CN(C(=O)c2cccc(S(=O)(=O)N3CCN(c4ccc(F)cc4)CC3)c2)CC(C)O1 (stereo unspecified)	none
O=C(Nc1cccc(S(=O)(=O)N2CCCC2)c1)c1cc(S(=O)(=O)N2CCOCC2)ccc1F	none
O=c1nc(-c2ccccc2)c2cc(SC(F)F)ccc2[nH]1	CHRM1 PAM 28
O=[N+]([O-])c1ccc(N2CCN(Cc3ccccc3)CC2)s1	none
CS(=O)(=O)Nc1cccc(NC(=O)c2cccc3c(-c4cccc(C(N)=O)c4)coc23)c1	M1 antag 31.1
COc1ccc(Nc2sc(C(=O)c3ccc(Cl)cc3)c(N)c2C(=O)Nc2ccccc2OC)cc1	CHO-K1 Ca antag 32, M1 antag 44, CHO-K1 Ca ag 20, CHRM1 agonist 39
CC1CCC(C(C)C)C(OC(=O)C[n+]2cc(-c3ccc(Cl)cc3)n3c2CCCCC3)C1 (stereo unspecified)	M1 antag 74.6
COC(=O)N1CCN(c2ccc(Cl)c(Cl)c2)CC1	none
NC(=O)c1ccc(Oc2ncc(C(F)(F)F)cc2Cl)cc1	CHO-K1 Ca ag 16
CCC(=O)NCC(c1ccco1)N1CCN(c2ccc(OC)cc2)CC1 (stereo unspecified)	CHO-K1 Ca ag 17
COc1ccc(-c2cc(C(F)(F)F)nc(SCCC(=O)Nc3cc(C)on3)n2)cc1	none
Cc1cccc(NC(=S)N2CCN(Cc3ccccc3)CC2)c1C	CHRM1 agonist 23
COc1ccc(NC(=O)CN2CCN(c3nc(-c4ccc(F)cc4)cs3)CC2)c(OC)c1	M1 PAM parental 53
Cc1c(N2C(=O)/C(=C/c3ccccc3)SC2=S)c(=O)n(-c2ccccc2)n1C	none
COc1ccc(-c2csc(Nc3ccc(S(=O)(=O)Nc4cc(OC)nc(OC)n4)cc3)n2)cc1	none
COc1ccc(C(=O)NCCCCCC(=O)O)cc1OC	none
Cc1ccccc1C(OCCN(C(C)C)C(C)C)c1ccccc1 (stereo unspecified)	M1 antag 101
O=C(OCC(=O)N1CCOCC1)c1cc2ccccc2oc1=O	none
O=C1NC[C@@H](CCCCN2C[C@H](Cc3ccccc3)N(CC3CCCCC3)C(=O)C2=O)N(Cc2ccccc2)C1=O	CHO-K1 Ca ag 17 (no result: M1 antag, CHRM1 PAM, CHRM1 agonist)
CC(C)(C)OC(=O)N1CCCC(C(=O)Nc2cccc(C(=O)NCCCCc3ccccc3)c2)C1 (stereo unspecified)	M1 antag 27
CSc1ccc(S(=O)(=O)Nc2ccc3c(c2)NC(=O)CC3)cc1	CHO-K1 Ca ag 16.2
COCC(C)NS(=O)(=O)c1ccc(OC)cc1 (stereo unspecified)	none
